# LmPK inhibitor – LmPK (Leishmania mexicana) enzyme inhibition. Q27686. purified LmPK, Kinase-Glo ATP luminescence, 1 h. Potency, µM (highest dose often 57.5 µM), without a hit: at the top dose activity change, negative = inhibition, hits mostly inhibitors. 290,000 compounds, 0.37% hits; also: potency is read from the fitted curve at half-maximal effect; % is scaled to controls: 0 for no effect and ±100 for the full control effect
#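 Purified LmPK (0.1 nM) converted ADP (0.1 mM) to ATP with PEP (0.5 mM) in imidazole buffer pH 7.2 with KCl and MgCl2, 1 h at room temperature. ATP was read by Kinase-Glo luminescence; data normalized to uninhibited and no-enzyme controls.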
# CHX counter – counter-screen hit for Shiga toxin inhibitors, cycloheximide. 300,000 compounds, 12% hits. max response, %. cell reporter, cycloheximide protein synthesis inhibition counterscreen; in the data active = max response mostly above about 13%, no sharp cut-off; inactive = mostly below about 14%; also: read at 38.3 µM for the half of the compounds with a filed dose; 0% is about no effect
# RE007 growth inh – less growth of the S. pombe RE007 Vpr strain; S. pombe RE007 Vpr strain, BacTiter-Glo ATP luminescence, 24 h; Potency, µM (titrated, usually from 92.2 µM), for the others: top-dose activity change, negative = less growth, actives largely listed as inhibitors; 360,000 compounds, 0.21% hits; active = well fitted falling curve with a large enough effect; inconclusive = small, poorly fitted or top-dose-only effect; inactive = no such curve, though single readings can be large or run the other way; also: potency is read from the fitted curve at half-maximal effect; % is scaled to controls: 0 for no effect and ±100 for the full control effect; nearly all actives have a fitted effect of over 50% in size
#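 Fission yeast RE007 carrying one integrated HIV-1 vpr copy, seeded at OD 0.01 in PMG+AL medium with 23 nL pinned compound. Grown 24 h at 30 degrees; viability read by BacTiter-Glo luminescence after 5 min.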
# Shiga toxin inh – inhibitors of Shiga toxin in Vero cells | AID 2315 | 290,000 compounds, 9.2% hits | inhibition, % at 38.7 µM | Vero cells, Shiga toxin protein synthesis inhibition reporter; in the data active = inhibition mostly above about 28%, no sharp cut-off; inactive = mostly below about 43%; also: 0% is about no effect
# Giardia FBPA inh – Giardia lamblia aldolase inhibition. purified Giardia FBPA. Potency, µM (series often up to 59.6 µM), for the others: at the highest dose activity, negative = inhibition, hits mostly inhibitors. 290,000 compounds, 0.71% hits; also: potency is read from the fitted curve at half-maximal effect; % is scaled to controls: 0 for no effect and ±100 for the full control effect; nearly all actives have a fitted effect of over 55% in size
# Target sequence (A8B2U2 whole entry, looked up): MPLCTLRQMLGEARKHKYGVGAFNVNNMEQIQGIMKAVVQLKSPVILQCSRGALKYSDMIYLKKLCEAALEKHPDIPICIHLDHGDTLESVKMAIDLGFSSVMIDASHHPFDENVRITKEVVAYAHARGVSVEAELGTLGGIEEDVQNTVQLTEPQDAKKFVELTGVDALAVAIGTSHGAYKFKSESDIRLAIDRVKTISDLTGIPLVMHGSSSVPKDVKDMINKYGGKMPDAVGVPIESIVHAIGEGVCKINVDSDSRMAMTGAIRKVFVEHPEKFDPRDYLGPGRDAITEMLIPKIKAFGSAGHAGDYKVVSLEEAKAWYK
#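 Giardia FBPA (40 nM reagent) was preincubated 10 min at RT with compound (up to 57.5 uM final), then substrate plus GAPDH/TPI/NAD/arsenate coupling system with diaphorase/resazurin was added; resorufin fluorescence (525/598 nm) was read after 20 min.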
# Tb PYK inh – inhibitors of Trypanosoma brucei pyruvate kinase; Q57TT1; TbPYK enzyme, Kinase-Glo Plus ATP luminescence, 45 min; Potency, µM (series often up to 76.8 µM), without a hit: at the highest dose activity, negative = inhibition, hits mostly inhibitors; 410,000 compounds, 0.12% hits; AID 624173; also: potency is read from the fitted curve at half-maximal effect; % is scaled to controls: 0 for no effect and ±100 for the full control effect; nearly all actives have a fitted effect of over 50% in size
#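 ADP (130 uM final) triggers the TbPYK reaction after compound addition; incubation is 45 min at room temperature. Kinase-Glo Plus is then added and luminescence imaged. Normalized data are fitted to concentration-effect curves.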
# An asterisk follows results filed as active; ? = inconclusive; nt = no result shown; ! = not active in a repeat; [ ] = another dose, or the depositor's remark. The sample as a whole holds a higher share of hits than the screen did. Unless noted, calls follow the shape of the dose curve; as a rule, active = well fitted curve in the direction sought with a large enough effect; inconclusive = small, poorly fitted or top-dose-only effect, or another doubt; inactive = no such curve, though single readings can be large; an effect the other way counts as inactive or inconclusive.
SMILES,LmPK inhibitor,CHX counter,RE007 growth inh,Shiga toxin inh,Giardia FBPA inh,Tb PYK inh
O=C(NN1CCOCC1)c1ccccc1,-10%,6,-6%,-22,nt,1%
COc1ccc(NC(=O)/C=C/c2ccccc2)cn1,-7%,35*,-16%,86*,-26%,22%
CN(C)C(CNC(=O)c1cc2ccccc2oc1=O)c1ccccc1 (configuration not stated),-8%,27*,-5%,90*,-3%,-2%
Cc1cnc(NC(=O)c2ccc3c(c2)OCCO3)s1,nt,nt,-25%,nt,nt,-12%
CC(CCc1ccccc1)NC(=O)COC(=O)c1cccnc1Cl (configuration not stated),nt,nt,8%,nt,nt,-3%
CCN(c1cccc(C)c1)S(=O)(=O)c1cc(CN2C(=O)c3cccnc3C2=O)ccc1OC,-1%,19*,1%,92*,0%,0%
O=C(Nc1cccc(N2CCCC2)c1)c1cccs1,3%,27*,-1%,72*,-25%,1%
COC(=O)c1ccccc1-c1ccc(C(c2c(C)[nH][nH]c2=O)c2c(C)[nH][nH]c2=O)o1,6%,13,16%,16,4%,-7%
CCOC(=O)C1(Cc2ccc(OC)cc2)CCN(C(=O)c2cc3ccccc3[nH]2)CC1,-8%[11.5 µM],54*,-27%,118*,0%,1%
COc1ccc(NC(=O)CCC(=O)c2cccs2)cc1Cl,4%,9.5*,4%,11,5%,4%
Brc1cccc(-c2nnc(-c3ccccc3)o2)c1,-18%,27*,-22%,55*,0%,3%
NC(=O)c1c(NC(=O)c2cc3ccccc3o2)sc2c1CCC2,-8%,36*,-26%,72*,-2%,-4%
CC(=O)/C=C\c1ccccc1OC(=O)c1cc2ccccc2oc1=O,1%,11*,0%,2,16%,0%
COC(=O)c1sccc1NC(=O)Nc1ccc(C)cc1C,2%,25,-5%,-1,2%,-2%
CCOc1ccc(NC(=O)c2cccc3ccccc23)cc1,-5%,18*,6%,37,-5%,0%
COc1ccc(Cl)cc1NC(=O)NNC(=O)c1ccccn1,0%,24*,19%,-1,nt,6%
CC(OC(=O)CC1CCCC1)C(=O)Nc1ccc(S(N)(=O)=O)cc1 (configuration not stated),nt,nt,6%,nt,nt,-2%
O=C(CSc1ccccn1)Nc1ccc2c(c1)OCO2,1%,34*,9%,101*,-10%,1%
O=C(NCCc1ccccc1)c1sc2ncccc2c1-n1cccc1,nt,nt,nt,nt,nt,-3%
Clc1ccc(C2=Nc3cc(Cl)ccc3OC2)cc1,-16%,27*,-16%,60*,0%,0%
Cc1cccc(NC(=O)c2c(NC(=O)c3ccco3)sc3c2CCC(C(C)(C)C)C3)c1 (configuration not stated),nt,nt,nt,nt,nt,2%
COc1cc(NC(=O)c2cc3ccccc3cc2O)c(OC)cc1Cl,4%,19*,-3%,63*,-14%,-8%
Cc1cc(/C=C2/NC(=S)NC2=O)c(C)n1-c1cccnc1,-5%,37*,6%,51*,-16%,-2%
CCOC(=O)C1(Cc2cccc(OC)c2)CCCN(C(=O)c2cc(C)oc2C)C1 (configuration not stated),7%,39*,11%,76*,nt,0%
Cc1nonc1OCCN1CCN(c2ccc([N+](=O)[O-])cc2)CC1,4%,20*,6%,19,-2%,3%
SMILES,LmPK inhibitor,CHX counter,RE007 growth inh,Shiga toxin inh,Giardia FBPA inh,Tb PYK inh
COC(=O)c1c(NC(=O)Cc2cccs2)sc2c1CCCC2,1%,30*,-18%,22,4%,-12%
CN1CCSc2ccc(C(=O)Nc3ccc(Cl)cc3)cc21,0%,37*,6%,59*,0%,-15%
Cc1ccc(C2CN=NC23CCc2ccccc2C3=O)cc1 (configuration not stated),3%,47*,?,173*,-6%,-4%
COc1ccccc1NC(=O)NNC(=O)CCc1ccccc1,0%,-3,1%,-7,-1%,-2%
O=C(c1ccccc1)C1CCN(C(=O)Nc2ccccc2)CC1,0%,16*,-6%,6,6%,2%
Cc1nnc(SCC(=O)NC(=O)Nc2ccc3c(c2)OCCO3)n1N,-3%,39*,1%,50*,-1%,1%
Cc1cc(C(=O)N/N=C/c2c(C)[nH]n(-c3ccccc3)c2=O)n[nH]1,-3%,9,-7%,-7,-9%,4%
COc1ccc(OCC(=O)Nc2ccc3c(c2)nc(CCNC(C)=O)n3C)cc1,4%,-1,-5%,-21,-5%,-4%
COc1ccc(N(C)S(=O)(=O)c2cccc(C(=O)NC3CCC(C)CC3)c2)cc1 (configuration not stated),1%,16*,-12%,52,-11%,1%
O=C(N/N=C/c1ccsc1)c1cc(-c2cccs2)nc2ccccc12,4%,1,0%,-7,0%,5%
O=C(OC(C(=O)NC1CCCCC1)c1ccccc1F)c1ccco1 (configuration not stated),-5%,8,3%,-8,3%,1%
COc1ccc(/C(C)=N/NC(=O)CNC(=O)c2cccnc2)cc1,-3%,-1,1%,15,0%,1%
CC12CCC(C(=O)Nc3nccs3)(OC1=O)C2(C)C (configuration not stated),-10%,13,1%[3.69 µM],-10,4%,nt
CC(=O)Nc1ccc(N2C(=O)c3cccc4c(O)ccc(c34)C2=O)cc1,-1%,-4,nt,4,?,-3%
Cc1ccc2nc(/C(C#N)=C/c3ccc(O)c(O)c3)[nH]c2c1,-4%,60*,-13%,92*,?,-6%
CCOC(=O)CC(=O)CSc1ncnc2c1cnn2-c1ccccc1,-1%,58*,-28%,81*,-7%,-5%
O=C(CSc1ncnc2nc[nH]c12)c1ccc2ccccc2c1,1%,33*,1%,42*,-14%,2%
COc1ccc(-n2nc(C(=O)O)c3csc(N)c3c2=O)cc1,nt,-8,nt,-4,nt,nt
Cc1nnc(SCC(=O)Nc2cccc(Br)c2)s1,nt,nt,5%,nt,nt,3%
COc1cccc(CNC(=O)CN2C(=O)CCn3nc(-c4cn(C)c5ccccc45)cc32)c1OC,nt,nt,nt,nt,nt,-3%
CCC(C(=O)NC1CCCCC1)n1c(SCc2ccccc2F)nc2ccncc21 (configuration not stated),0%,17*!,-3%,44,0%,9%
Oc1ccc2c3c1O[C@H]1[C@@H](O)C=CC4[C@@H](C2)NCC[C@@]341 (some centres not stated),nt,nt,nt,nt,nt,-2%
O=C(CSc1ccccc1)Nc1ccc2c(c1)OCCO2,-9%,40*,11%,75*,nt,0%
Cc1ccc(-c2csc(N3C(=N)SCC3=O)n2)cc1,4%,36*,-10%,42*,-3%,-2%
COc1ccccc1-c1ccc(SCC(=O)NCc2ccc3c(c2)OCO3)nn1,1%,-6,-11%,3,?,1%

# Screening results deposited in PubChem BioAssay by National Center for Advancing Translational Sciences (NCATS).
